# Test results as given in the supplement of paper PMC10849652.
# Of roughly 7,900 targets only a part is listed; those with a hit were picked by preference. About 0.6% of all pairs of compound and target were hits. A number with no mark means an inactive call.
# Compound: CC1=C(C=C(C=C1)NC(=O)C2=CC(=CC=C2)C(C)(C)C#N)NC3=CC4=C(C=C3)N=CN(C4=O)C
# Test: log2 fold change, soluble protein after heating vs DMSO (PISA); higher = thermal stabilisation; K562 cells, 10 uM, 30 min; active = over 0.2 and 3.5 SD of the protein, either way, in both replicates (recomputed)
# In short: (§1)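 Aliquots of K562 cells (2×10^6 cells/mL) treated with 10 μM compound for 30 min were heated for 3 min over 48°C-58°C. After pooling and extraction in PBS with 0.5% NP-40 at 4°C, soluble protein from a 21,000xg, 90 min spin was quantified by TMTpro 16plex LC-MS/MS with channel sums equalised. Thermal stability is expressed against control samples, from duplicates, as a log2 fold change.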
# Chain of UniProt P02749 (P02749 whole entry, looked up): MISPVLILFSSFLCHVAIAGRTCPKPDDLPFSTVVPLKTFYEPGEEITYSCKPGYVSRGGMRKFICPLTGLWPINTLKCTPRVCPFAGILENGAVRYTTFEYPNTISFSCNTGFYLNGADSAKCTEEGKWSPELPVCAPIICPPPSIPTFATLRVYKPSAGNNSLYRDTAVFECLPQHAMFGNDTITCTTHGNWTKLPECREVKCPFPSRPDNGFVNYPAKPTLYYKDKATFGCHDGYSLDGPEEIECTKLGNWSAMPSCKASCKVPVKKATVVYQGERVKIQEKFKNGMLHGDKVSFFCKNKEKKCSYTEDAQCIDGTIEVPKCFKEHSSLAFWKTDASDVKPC
# Chain of UniProt Q15059 (Q15059 whole entry, looked up): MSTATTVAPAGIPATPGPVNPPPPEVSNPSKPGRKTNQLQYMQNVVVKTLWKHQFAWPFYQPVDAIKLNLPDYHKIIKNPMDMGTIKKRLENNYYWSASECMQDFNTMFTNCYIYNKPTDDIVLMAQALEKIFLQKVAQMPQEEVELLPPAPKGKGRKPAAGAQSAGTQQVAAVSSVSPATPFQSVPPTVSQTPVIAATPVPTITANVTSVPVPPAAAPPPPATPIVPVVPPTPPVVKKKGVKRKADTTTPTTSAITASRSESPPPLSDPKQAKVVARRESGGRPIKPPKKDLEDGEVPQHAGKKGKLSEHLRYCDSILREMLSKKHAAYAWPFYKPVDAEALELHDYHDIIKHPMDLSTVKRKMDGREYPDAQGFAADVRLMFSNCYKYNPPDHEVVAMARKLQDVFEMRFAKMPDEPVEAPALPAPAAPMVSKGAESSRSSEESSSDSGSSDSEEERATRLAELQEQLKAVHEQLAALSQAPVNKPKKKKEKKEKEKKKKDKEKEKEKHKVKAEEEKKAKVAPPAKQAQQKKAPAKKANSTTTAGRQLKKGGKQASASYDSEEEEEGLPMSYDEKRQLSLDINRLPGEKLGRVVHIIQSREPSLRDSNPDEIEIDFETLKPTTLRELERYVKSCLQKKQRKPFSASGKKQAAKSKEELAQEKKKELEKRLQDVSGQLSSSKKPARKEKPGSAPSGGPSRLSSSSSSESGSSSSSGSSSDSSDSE
# Chain of UniProt Q9NXW9 (Q9NXW9 whole entry, looked up): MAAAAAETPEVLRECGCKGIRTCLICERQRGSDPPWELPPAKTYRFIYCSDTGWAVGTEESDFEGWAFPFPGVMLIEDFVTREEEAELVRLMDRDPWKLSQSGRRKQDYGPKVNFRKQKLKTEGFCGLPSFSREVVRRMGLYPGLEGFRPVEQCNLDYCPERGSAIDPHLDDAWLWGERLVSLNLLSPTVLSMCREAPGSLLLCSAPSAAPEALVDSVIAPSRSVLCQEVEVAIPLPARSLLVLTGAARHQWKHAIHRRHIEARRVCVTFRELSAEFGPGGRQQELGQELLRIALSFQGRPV
# Chain of UniProt Q13685 (Q13685 whole entry, looked up): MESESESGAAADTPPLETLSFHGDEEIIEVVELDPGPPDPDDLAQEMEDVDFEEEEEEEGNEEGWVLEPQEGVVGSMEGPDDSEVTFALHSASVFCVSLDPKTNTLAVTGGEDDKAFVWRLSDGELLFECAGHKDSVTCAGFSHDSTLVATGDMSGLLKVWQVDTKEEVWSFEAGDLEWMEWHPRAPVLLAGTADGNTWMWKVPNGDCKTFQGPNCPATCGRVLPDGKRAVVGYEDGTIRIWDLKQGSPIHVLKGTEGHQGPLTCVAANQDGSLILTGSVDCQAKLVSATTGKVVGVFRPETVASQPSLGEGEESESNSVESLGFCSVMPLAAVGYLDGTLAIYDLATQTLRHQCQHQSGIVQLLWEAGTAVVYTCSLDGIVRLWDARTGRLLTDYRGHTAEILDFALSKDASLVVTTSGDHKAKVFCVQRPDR
# Chain of UniProt Q9NX38 (Q9NX38 whole entry, looked up): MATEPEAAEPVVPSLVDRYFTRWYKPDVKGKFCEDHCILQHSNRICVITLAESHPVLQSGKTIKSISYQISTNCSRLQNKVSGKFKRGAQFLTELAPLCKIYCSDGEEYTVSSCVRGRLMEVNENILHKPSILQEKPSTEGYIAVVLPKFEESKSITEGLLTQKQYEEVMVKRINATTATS
# Chain of UniProt Q96P47 (Q96P47 whole entry, looked up): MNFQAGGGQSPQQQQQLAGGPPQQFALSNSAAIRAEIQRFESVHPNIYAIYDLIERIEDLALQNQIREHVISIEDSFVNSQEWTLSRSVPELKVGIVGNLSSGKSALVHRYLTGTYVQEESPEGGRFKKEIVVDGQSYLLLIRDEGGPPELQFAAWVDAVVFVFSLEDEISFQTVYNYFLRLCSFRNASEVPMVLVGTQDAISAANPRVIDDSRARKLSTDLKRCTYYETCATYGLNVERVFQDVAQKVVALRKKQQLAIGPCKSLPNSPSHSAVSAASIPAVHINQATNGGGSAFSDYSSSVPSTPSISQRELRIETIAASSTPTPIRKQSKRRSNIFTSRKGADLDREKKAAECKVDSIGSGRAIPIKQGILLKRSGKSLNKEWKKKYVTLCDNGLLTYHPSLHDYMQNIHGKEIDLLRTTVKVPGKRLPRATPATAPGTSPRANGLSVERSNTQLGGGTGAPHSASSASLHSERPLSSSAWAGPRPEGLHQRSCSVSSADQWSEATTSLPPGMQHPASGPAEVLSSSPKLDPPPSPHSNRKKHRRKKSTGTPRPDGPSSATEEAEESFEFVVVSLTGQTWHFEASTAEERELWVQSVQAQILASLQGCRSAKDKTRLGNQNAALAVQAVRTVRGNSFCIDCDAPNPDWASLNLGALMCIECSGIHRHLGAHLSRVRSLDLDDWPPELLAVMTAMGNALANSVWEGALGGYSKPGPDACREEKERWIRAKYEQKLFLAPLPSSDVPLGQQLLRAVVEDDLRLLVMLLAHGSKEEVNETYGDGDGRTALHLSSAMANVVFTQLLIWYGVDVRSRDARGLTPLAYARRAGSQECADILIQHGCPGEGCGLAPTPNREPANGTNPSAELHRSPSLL
# Chain of UniProt Q02252 (Q02252 whole entry, looked up): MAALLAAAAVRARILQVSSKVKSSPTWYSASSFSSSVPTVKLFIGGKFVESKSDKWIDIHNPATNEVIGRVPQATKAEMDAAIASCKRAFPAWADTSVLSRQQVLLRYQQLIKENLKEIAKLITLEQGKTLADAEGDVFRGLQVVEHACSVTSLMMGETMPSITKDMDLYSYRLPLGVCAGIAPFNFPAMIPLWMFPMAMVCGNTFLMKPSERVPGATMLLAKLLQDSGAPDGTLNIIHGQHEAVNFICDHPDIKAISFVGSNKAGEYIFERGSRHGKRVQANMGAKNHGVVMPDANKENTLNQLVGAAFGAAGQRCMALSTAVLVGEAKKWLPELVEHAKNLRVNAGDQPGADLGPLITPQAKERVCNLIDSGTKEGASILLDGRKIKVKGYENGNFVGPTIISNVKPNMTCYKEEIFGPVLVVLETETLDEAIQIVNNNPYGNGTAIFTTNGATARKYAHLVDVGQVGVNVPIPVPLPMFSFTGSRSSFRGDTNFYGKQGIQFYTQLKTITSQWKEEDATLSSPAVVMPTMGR
# Chain of UniProt P98171 (P98171 whole entry, looked up): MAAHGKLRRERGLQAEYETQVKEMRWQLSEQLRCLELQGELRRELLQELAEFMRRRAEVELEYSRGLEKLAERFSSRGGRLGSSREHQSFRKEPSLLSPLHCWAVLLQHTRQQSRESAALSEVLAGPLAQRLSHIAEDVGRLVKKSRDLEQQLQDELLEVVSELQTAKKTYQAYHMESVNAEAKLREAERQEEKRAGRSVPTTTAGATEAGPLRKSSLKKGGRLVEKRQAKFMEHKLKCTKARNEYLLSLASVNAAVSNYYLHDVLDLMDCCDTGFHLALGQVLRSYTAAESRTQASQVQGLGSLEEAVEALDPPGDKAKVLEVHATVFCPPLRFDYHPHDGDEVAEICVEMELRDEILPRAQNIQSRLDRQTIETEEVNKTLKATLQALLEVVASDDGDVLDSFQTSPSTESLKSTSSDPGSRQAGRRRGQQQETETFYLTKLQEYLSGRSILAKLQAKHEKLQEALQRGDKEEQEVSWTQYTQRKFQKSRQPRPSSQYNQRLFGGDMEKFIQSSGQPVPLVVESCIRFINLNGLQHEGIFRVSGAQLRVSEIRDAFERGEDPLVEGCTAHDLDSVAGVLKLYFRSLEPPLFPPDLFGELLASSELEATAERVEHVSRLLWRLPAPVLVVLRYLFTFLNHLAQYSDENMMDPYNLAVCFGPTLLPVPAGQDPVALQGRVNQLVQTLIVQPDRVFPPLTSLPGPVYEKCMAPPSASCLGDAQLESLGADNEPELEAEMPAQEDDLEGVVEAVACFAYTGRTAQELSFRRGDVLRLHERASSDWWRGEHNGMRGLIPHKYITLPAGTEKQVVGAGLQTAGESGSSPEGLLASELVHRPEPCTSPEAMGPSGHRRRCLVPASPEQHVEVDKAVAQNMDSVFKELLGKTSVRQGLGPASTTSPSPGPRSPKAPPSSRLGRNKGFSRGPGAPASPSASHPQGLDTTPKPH
# Chain of UniProt P49189 (P49189 whole entry, looked up): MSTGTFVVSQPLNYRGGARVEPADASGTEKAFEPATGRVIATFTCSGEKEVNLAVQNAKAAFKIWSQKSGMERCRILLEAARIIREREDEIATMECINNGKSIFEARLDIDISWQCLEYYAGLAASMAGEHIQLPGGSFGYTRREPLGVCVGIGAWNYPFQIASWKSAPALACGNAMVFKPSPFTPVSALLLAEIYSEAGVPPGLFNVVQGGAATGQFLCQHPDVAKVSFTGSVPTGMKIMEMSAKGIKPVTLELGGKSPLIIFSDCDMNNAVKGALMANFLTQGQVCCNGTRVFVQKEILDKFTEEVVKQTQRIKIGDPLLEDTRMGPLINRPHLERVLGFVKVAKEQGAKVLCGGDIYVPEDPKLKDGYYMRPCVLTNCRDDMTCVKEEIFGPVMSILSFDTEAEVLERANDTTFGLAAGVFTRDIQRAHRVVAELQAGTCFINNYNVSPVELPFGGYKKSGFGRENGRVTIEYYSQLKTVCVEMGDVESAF
# Chain of UniProt P55008 (P55008 whole entry, looked up): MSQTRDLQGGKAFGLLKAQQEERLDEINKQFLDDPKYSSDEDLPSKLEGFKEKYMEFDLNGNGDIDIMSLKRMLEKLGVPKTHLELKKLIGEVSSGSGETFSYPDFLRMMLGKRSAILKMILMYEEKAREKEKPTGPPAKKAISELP
row,Target,log2 fold change
1,APAF1 (UniProt O14727),0.023
2,ABITRAM (UniProt Q9NX38),0.011
3,AIF1 (UniProt P55008),-0.042
4,ALKBH4 (UniProt Q9NXW9),0.071
5,BRD3 (UniProt Q15059),0.261
6,ADD3 isoform 2 (UniProt Q9UEY8),0.034
7,ARHGAP4 isoform 2 (UniProt P98171),-0.14
8,ALDH9A1 (UniProt P49189),0.004
9,ALDH6A1 (UniProt Q02252),-0.02
10,APOH (UniProt P02749),-0.346
11,AGAP3 isoform 4 (UniProt Q96P47),0.037
12,ANK2 (UniProt Q01484),-0.11
13,AAMP (UniProt Q13685),0

# Compound: CC1=C(C=C(C=C1)NC(=O)C2=CC(=CC=C2)N(C)C)NC(=O)C3=CC=C(C=C3)O
# Test: as above
# In short: as §1
row,Target,log2 fold change
1,ABHD17A isoform 2 (UniProt Q96GS6),-0.031
2,AASDH (UniProt Q4L235),0.024
3,ARFGAP2 (UniProt Q8N6H7),-0.065
4,ACTBL2 (UniProt Q562R1),0.243
5,AMD1 (UniProt P17707),-0.142
6,BRD4 (UniProt O60885),-0.272
7,ADPRH (UniProt P54922),-0.008
8,BDH2 (UniProt Q9BUT1),-0.085
9,ANXA5 (UniProt P08758),-0.065
10,BTBD6 (UniProt Q96KE9),-0.108
11,BYSL (UniProt Q13895),-0.042
12,ALDH2 isoform 2 (UniProt P05091),-0.049
13,ARRDC1 (UniProt Q8N5I2),0
14,BRIP1 (UniProt Q9BX63),-0.007
15,ADAM15 (UniProt Q13444),0.056
16,ABCA3 (UniProt Q99758),0.011
17,AFG1L (UniProt Q8WV93),0.037
18,BRD8 isoform 2 (UniProt Q9H0E9),-0.333

row,Target,log2 fold change
1,ASS1 (UniProt P00966),-0.015
2,APOBEC3G (UniProt Q9HC16),0.069
3,ATF7 isoform 6 (UniProt P17544),-0.163
4,AIFM2 (UniProt Q9BRQ8),0
5,ASB6 (UniProt Q9NWX5),-0.033
6,APAF1 (UniProt O14727),0.014
7,ABITRAM (UniProt Q9NX38),-0.036
8,AIF1 (UniProt P55008),-0.039
9,ALKBH4 (UniProt Q9NXW9),-0.008
10,BRD3 (UniProt Q15059),0.008
11,ADD3 isoform 2 (UniProt Q9UEY8),-0.021
12,ARHGAP4 isoform 2 (UniProt P98171),0.039
13,ALDH9A1 (UniProt P49189),0.004
14,ALDH6A1 (UniProt Q02252),0.032
15,APOH (UniProt P02749),0.265
16,AGAP3 isoform 4 (UniProt Q96P47),0.071
17,ANK2 (UniProt Q01484),-0.031
18,AAMP (UniProt Q13685),-0.006

# Compound: CC1=CC=C(C=C1)SC2=C3C=C(SC3=CN=C2)C(=O)N
# Test: as above
# In short: as §1
row,Target,log2 fold change
1,ABHD17A isoform 2 (UniProt Q96GS6),0.035
2,AASDH (UniProt Q4L235),-0.043
3,ARFGAP2 (UniProt Q8N6H7),-0.027
4,ACTBL2 (UniProt Q562R1),-0.385
5,AMD1 (UniProt P17707),0.049
6,BRD4 (UniProt O60885),0.071
7,ADPRH (UniProt P54922),-0.002
8,BDH2 (UniProt Q9BUT1),0.086
9,ANXA5 (UniProt P08758),-0.01
10,BTBD6 (UniProt Q96KE9),0.003
11,BYSL (UniProt Q13895),-0.01
12,ALDH2 isoform 2 (UniProt P05091),-0.106
13,ARRDC1 (UniProt Q8N5I2),0.071
14,BRIP1 (UniProt Q9BX63),-0.009
15,ADAM15 (UniProt Q13444),0
16,ABCA3 (UniProt Q99758),-0.008
17,AFG1L (UniProt Q8WV93),0.042
18,BRD8 isoform 2 (UniProt Q9H0E9),-0.044

row,Target,log2 fold change
1,ASS1 (UniProt P00966),-0.06
2,APOBEC3G (UniProt Q9HC16),-0.064
3,ATF7 isoform 6 (UniProt P17544),-0.155
4,AIFM2 (UniProt Q9BRQ8),0
5,ASB6 (UniProt Q9NWX5),0.117
6,APAF1 (UniProt O14727),-0.003
7,ABITRAM (UniProt Q9NX38),0.062
8,AIF1 (UniProt P55008),-0.056
9,ALKBH4 (UniProt Q9NXW9),-0.015
10,BRD3 (UniProt Q15059),0.035
11,ADD3 isoform 2 (UniProt Q9UEY8),-0.08
12,ARHGAP4 isoform 2 (UniProt P98171),-0.08
13,ALDH9A1 (UniProt P49189),-0.015
14,ALDH6A1 (UniProt Q02252),-0.039
15,APOH (UniProt P02749),0.055
16,AGAP3 isoform 4 (UniProt Q96P47),-0.039
17,ANK2 (UniProt Q01484),0.019
18,AAMP (UniProt Q13685),-0.028
